D1 PAM – Potentiators of Human D1 Dopamine Receptor: qHTS | D(1A) dopamine receptor (Homo sapiens), P21728 | HEK293 TREx D1 cells, calcium flux, dopamine EC20 potentiation | potentiation, % at 10 µM | 360,000 compounds, 0.036% hits | AID 504651, 2011; in the data active means potentiation above about 30%; further: 0% is about no effect
USP1-UAF1 inh – Inhibitors of USP1/UAF1: Primary Screen. Ubiquitin carboxyl-terminal hydrolase 1 (Homo sapiens), O94782. recombinant USP1/UAF1, Ub-Rhodamine cleavage fluorescence. Potency, µM (titrated, usually from 57.1 µM), for the others: top-dose activity change, negative = inhibition, usual class: inhibitors. 390,000 compounds, 0.23% hits. AID 743255, 2014; active means well fitted inhibition curve with a large enough effect; inconclusive means small, poorly fitted or top-dose-only effect; inactive means no such curve, though single readings can be large or run the other way; further: potency means the concentration at half of the fitted maximal effect; on the % scale 0 is the no-effect control and ±100 the full control effect; nearly all actives have a fitted effect of over 60% in size
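1 nM enzyme complex + cpd, 15 min RT; start with Ub-Rho 150nM final; kinetic fluorescence ex 480/em 540, 6 reads q60 s. Buffer 50mM HEPES pH 7.8, 0.5mM EDTA, 0.1 mg/ml BSA, 1mM TCEP, 0.01% Tween-20.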
D1 antag – Antagonist of Human D 1 Dopamine Receptor: qHTS. D(1A) dopamine receptor (Homo sapiens), P21728. 360,000 compounds, 3.2% hits. HEK293 TREx D1 cells, calcium flux, dopamine EC80; hits give low values. activity change, negative = inhibition, % at 10 µM; in the data active means activity change below about -30%; further: on the % scale 0 is the no-effect control and ±100 the full control effect
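Allosteric or orthosteric antagonism assessed as attenuation of the calcium response to EC80 dopamine, added 180 s after compound, in induced HEK293 Trex D1 cells loaded with no-wash calcium dye.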
D1 ag – Allosteric Agonists of the Human D1 Dopamine Receptor: qHTS | HEK293 T-REx D1 cells, calcium flux, agonist mode | AID 504660, 2011 | activation, % at 2 µM | D(1A) dopamine receptor (Homo sapiens), P21728 | 360,000 compounds, 1% hits; further: 0% is about no effect
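Agonism was scored from calcium flux recorded over 180 s (1 read/s) after pintool compound addition, following a 10-cycle baseline. Cells were inducible force-coupled HEK293 TREx D1, plated overnight at 30 C and loaded with no-wash calcium dye.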
TRHR PAM – qHTS for Small Molecule Agonists and Allosteric Enhancers of Human TRH Receptor: Primary Screen for Enhancers; Thyrotropin-releasing hormone receptor (Homo sapiens), P34981; TRHR cells, fluo-8 calcium fluorescence, EC20 TRH enhancement; enhancement, % at 2 µM; 360,000 compounds, 0.66% hits; in the data active means enhancement above about 30%; further: 0% is about no effect
Target sequence (P34981 whole entry, looked up): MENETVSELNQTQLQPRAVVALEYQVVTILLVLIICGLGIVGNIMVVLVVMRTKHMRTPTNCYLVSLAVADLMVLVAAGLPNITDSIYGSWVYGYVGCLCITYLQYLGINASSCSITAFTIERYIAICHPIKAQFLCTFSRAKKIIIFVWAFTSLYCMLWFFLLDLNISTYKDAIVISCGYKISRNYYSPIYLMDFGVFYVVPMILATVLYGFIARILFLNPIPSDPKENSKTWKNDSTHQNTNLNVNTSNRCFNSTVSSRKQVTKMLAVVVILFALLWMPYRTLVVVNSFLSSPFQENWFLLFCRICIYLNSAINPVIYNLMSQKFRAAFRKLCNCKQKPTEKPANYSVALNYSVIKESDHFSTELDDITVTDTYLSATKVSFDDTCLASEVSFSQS
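TRHR-expressing cells loaded with fluo-8 calcium dye were read kinetically (ex 480/em 530) during compound addition, then stimulated with an EC20 of TRH (10 nM final). Enhancement of the Gq-mediated intracellular calcium response was scored.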
TRHR agonist – qHTS for Small Molecule Agonists and Allosteric Enhancers of Human TRH Receptor: Primary Screen for Agonists; TRHR cells, calcium flux fluo-8, FDSS agonist mode; activation, % at 2 µM; 360,000 compounds, 0.18% hits; further: 0% is about no effect
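Read-out: compound-evoked intracellular calcium rise in TRHR cells, fluo-8 dye, kinetic FDSS fluorescence at 1 s/cycle following a 10-cycle baseline. Cells cultured overnight before dye loading (30 min–1.5 h, RT).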
Starred values were filed as active, the others as inactive. Rows were chosen to be rich in hits. Some 4.4% of all compounds tested hit in one or more screens of this group. Unless noted, no stated cut-off is given here; in the data, active means activation above about 30%; inactive means the rest.

For O=C1NC(=S)S/C1=C\c1ccc2ccccc2c1 the results were D1 PAM -2.2, USP1-UAF1 inh 3.3%, D1 antag -31.5*, D1 ag 3.3, TRHR PAM -5.2 and TRHR agonist -0.4.
For CCOC(=O)c1ccccc1NC1(c2ccc(OC)cc2)C(=O)c2ccccc2C1=O the results were D1 PAM -3.2, USP1-UAF1 inh 1.2%, D1 antag 6.7, D1 ag 0.1, TRHR PAM 10.6 and TRHR agonist 0.8.
`O=C1c2cccc3c([N+](=O)[O-])ccc(c23)C(=O)N1O` gave D1 PAM 2.7, USP1-UAF1 inh inconclusive, D1 antag -8.2, D1 ag 3.3, TRHR PAM -2.8 and TRHR agonist 0.5.
For N/C(=N/O)C(c1ccccc1)c1ccccc1 the results were D1 PAM 1.1, USP1-UAF1 inh -11.4%, D1 antag -44.2*, D1 ag 4.5, TRHR PAM 1.2 and TRHR agonist 0.7.
Screening CCn1c(SCc2ccc(Cl)cc2Cl)nc2nc3c(cc2c1=O)CCCC3 returned D1 PAM 1.4, USP1-UAF1 inh -13.2%, D1 antag -43.1*, D1 ag 1.5, TRHR PAM -4.9 and TRHR agonist -0.1.
`Cc1ccc(C(=O)NC2CCCC2)s1` gave D1 PAM -8.0, USP1-UAF1 inh -27.3%, D1 antag -15.8, D1 ag 2.3, TRHR PAM 32.4* and TRHR agonist -0.1.
For O=C(CCc1nc(-c2cccs2)no1)Nc1cccc([N+](=O)[O-])c1 the results were D1 PAM -1.7, USP1-UAF1 inh -17.6%, D1 antag -33.9*, D1 ag 14.8, TRHR PAM 4.2 and TRHR agonist -0.1.
For COc1ccc(-c2nn(-c3ccc(C)c(Cl)c3)c3c2cnc2cc(OC)c(OC)cc23)cc1 the results were D1 PAM 0.8, USP1-UAF1 inh -28.0%, D1 antag -3.0, D1 ag 6.7, TRHR PAM -0.5 and TRHR agonist -0.9.
`CCS(=O)(=O)c1ncc(Cl)c(C(=O)N2CCN(c3cccc(Cl)c3)CC2)n1` gave D1 PAM -4.2, USP1-UAF1 inh inconclusive, D1 antag -30.6*, D1 ag 4.7, TRHR PAM -13.7 and TRHR agonist 1.6.
`CCN(CC)c1ccc(/C=C(\C#N)C(=O)NCc2ccccc2)cc1` gave D1 PAM -7.5, USP1-UAF1 inh -23.1%, D1 antag 0.4, D1 ag 57.7*, TRHR PAM 3.1 and TRHR agonist 10.0.
Cc1cc(C)c(S(=O)(=O)Nc2ccc(-c3ccc(N4CCCCC4)nn3)cc2)c(C)c1 was read as D1 PAM -1.1, USP1-UAF1 inh -25.3%, D1 antag -6.8, D1 ag 2.4, TRHR PAM 2.4 and TRHR agonist 0.4.
For O=C(CCn1c(=O)[nH]c2ccsc2c1=O)N1CCc2ccccc2C1 the results were D1 PAM -1.9, USP1-UAF1 inh -0.3%, D1 antag 0.2, D1 ag 2.7, TRHR PAM -0.9 and TRHR agonist -0.2.
For CCOc1ccc(NC(=O)c2ccc(NC(=O)CCS(=O)(=O)c3cccs3)cc2)cc1 the results were D1 PAM -0.3, USP1-UAF1 inh -0.9%, D1 antag 5.2, D1 ag 2.9, TRHR PAM -7.8 and TRHR agonist 0.8.
`c1ccc(Cc2noc(CN3CCCN(C4Cc5ccccc5C4)CC3)n2)cc1` gave D1 PAM -2.5, USP1-UAF1 inh -25.5%, D1 antag -0.2, D1 ag -1.0, TRHR PAM -6.3 and TRHR agonist -0.9.
`CC(C)N(Cc1ccccc1)S(=O)(=O)c1ccc(N2CCCCS2(=O)=O)cc1` gave D1 PAM 0.3, USP1-UAF1 inh -26.2%, D1 antag -12.4, D1 ag 4.9, TRHR PAM -1.4 and TRHR agonist -0.5.

Screens as filed in PubChem.
